ELG1 genotoxic: induces genotoxicity in HEK293T cells with luciferase-tagged ELG1 | HEK293T ELG1-luciferase reporter, luminescence, 16 h | Potency, µM (doses to about 46 µM), for inactives: top-dose activity change, positive = activation, actives largely listed as activators | hit rate 1.3% among 330,000 | AID 504466; note: % of control where 0% means no effect; nearly all actives have a fitted effect of over 60% in size
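Reporter readout depends on ELG1 protein level, which increases with genetic stress. After 16 hr compound exposure at 37 °C, luciferase activity was quantified using ONE-Glo.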
Rab9 promoter act: Rab9 promoter activation; Huh7 Rab9 promoter-luciferase reporter, luminescence, 24 h; Potency, µM (titrated, usually from 9.22 µM), for the others: at the top dose activation, negative = inhibition, usual class: activators; hit rate 2.8% among 320,000; AID 485297; note: % of control where 0% means no effect; nearly all actives have a fitted effect of over 60% in size
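Using Huh7 cells stably transfected with Rab9 promoter–luciferase, compounds were incubated 24 h at 37 °C, 5% CO2; luciferase luminescence was read 10 min after reagent addition.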
NPC1 prom act: NPC1 promoter activation | Huh7 NPC1 promoter luciferase reporter, 24 h | hit rate 2.4% among 320,000 | AID 485313 | Potency, µM (top dose mostly 9.22 µM), without a hit: at the top dose activation, most hits filed as activators; note: % of control where 0% means no effect; nearly all actives have a fitted effect of over 60% in size
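Huh7 cells stably carrying NPC1 promoter–luciferase, plated in Opti-MEM with 10% FBS for 2 h, were exposed to compound in DMSO for 24 h at 37 °C; luciferase reagent was added for 10 min and luminescence read.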
ELG1 repair inh: ELG1-dependent DNA repair inhibition | hit rate 2.3% among 330,000 | Potency, µM (titrated, usually from 46.1 µM), for the others: at the highest dose activity change, negative = inhibition, most hits filed as inhibitors | HEK293T ELG1-luciferase reporter, luminescence, 16 h; DNA damage induced by 5-fluorouridine; note: % is set by controls: 0 for no effect and ±100 for the full control effect; nearly all actives have a fitted effect of over 55% in size
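Reporter activity after DNA damage by 5-fluorouridine is monitored. Compound-treated cells incubate 16 hr at 37 °C, then ONE-Glo is added for 30 min before luminescence reading.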
FLuc modulator: inhibits or activates purified firefly luciferase, miR-21 counter-screen; purified FLuc, Km substrates, luminescence inhibition; P08659; Potency, µM (titrated, usually from 57.5 µM), for inactives: at the highest dose activity change, negative = inhibition, actives largely listed as inhibitors; hit rate 6.9% among 360,000;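 note: plate controls were vehicle for no effect and reference inhibitor for full effect; nearly all actives have a fitted effect of over 55% in size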
Target sequence (P08659 whole entry, looked up): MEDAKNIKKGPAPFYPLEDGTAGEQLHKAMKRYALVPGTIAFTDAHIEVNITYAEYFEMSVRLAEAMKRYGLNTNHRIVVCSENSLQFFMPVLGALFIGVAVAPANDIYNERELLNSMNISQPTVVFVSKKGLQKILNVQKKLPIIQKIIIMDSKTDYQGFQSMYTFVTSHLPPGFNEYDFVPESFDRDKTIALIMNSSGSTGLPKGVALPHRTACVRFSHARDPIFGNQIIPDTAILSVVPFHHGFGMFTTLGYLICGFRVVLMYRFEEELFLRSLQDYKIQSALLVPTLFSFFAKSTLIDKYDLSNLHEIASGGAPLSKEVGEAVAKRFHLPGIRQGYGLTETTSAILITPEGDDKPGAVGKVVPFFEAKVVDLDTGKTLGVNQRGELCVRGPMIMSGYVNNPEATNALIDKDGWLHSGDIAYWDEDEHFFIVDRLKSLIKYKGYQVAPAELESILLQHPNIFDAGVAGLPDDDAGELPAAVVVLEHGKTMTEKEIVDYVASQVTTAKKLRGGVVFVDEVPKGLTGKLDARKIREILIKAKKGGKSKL
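Purified P. pyralis luciferase, 10 nM final, with Km-level 10 uM D-luciferin and 10 uM ATP in 50 mM Tris acetate pH 7.5, 10 mM Mg acetate, 0.01% Tween-20, 0.05% BSA; 6-point qHTS titration about 60 µM downward; luminescence read.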
SMN2 splice enh: increases expression of the SMN2 splice variant | HEK293 SMN2-luciferase splicing reporter, luminescence, 30-36 h | Potency, µM (titrated, usually from 46.1 µM), inactives show at the highest dose activity change, positive = activation, usual class: activators | hit rate 2.8% among 210,000; note: % of control where 0% means no effect; nearly all actives have a fitted effect of over 55% in size
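HEK293 cells carry an SMN2 […]–luciferase reporter in which exon 7 inclusion puts luciferase in frame. Cells were plated 10-12 h before compound addition, then incubated 30-36 h at 37C. ONE-Glo luminescence was read; sodium butyrate at 4.5 mM final served as control.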
* = called active by the depositor; ? = inconclusive; . = no result given; [ ] = dose if it differs, or a comment. Rows were chosen to be rich in hits. Some 9.4% of all compounds tested hit in one or more screens of this group. Calls come from the whole dose curve; as a rule, active = well fitted curve in the direction sought with a large enough effect; inconclusive = small, poorly fitted or top-dose-only effect, or another doubt; inactive = no such curve, though single readings can be large; an effect the other way counts as inactive or inconclusive. Potency is the fitted concentration of half-maximal effect.

SMILES | ELG1 genotoxic | Rab9 promoter act | NPC1 prom act | ELG1 repair inh | FLuc modulator | SMN2 splice enh
Cn1cccc1/C=C(\C#N)c1ccccc1 | 4.0% | -5.2% | -1.3% | 22.0% | ? | -16.2%
O=C(Nc1nccs1)c1cccc(N2C(=O)C3C4C=CC(C4)C3C2=O)c1 (stereo unspecified) | -4.6% | 1.0% | 1.1% | -20.6% | -23.4% | -7.7%
COc1cc(/C=C(/C#N)c2nc(-c3cc4ccccc4oc3=O)cs2)cc([N+](=O)[O-])c1O | -0.7% | -1.0% | -2.2% | ? | 12µM* | .
C[C@H](CC(=O)O)C(C(=O)O)C(=O)O | . | . | . | . | . | -22.4%[9.22 µM]
COc1cc(/C=C2/C(=N)N3C(=NC2=O)SN=C3S(C)(=O)=O)ccc1OS(=O)(=O)c1ccccc1 | 8.2% | -1.9% | 0.8% | ? | -12.8% | .
CCCn1c(C)cc(/C=C(\C#N)C(=O)OCC(=O)NC(=O)NCC)c1C | 2.9% | -7.3% | -0.2% | 6.0% | 12µM* | 6.4%
Cc1[nH]c2ccccc2c1/C=N/NC(=O)CCC(=O)NCc1ccccc1 | -0.1% | -3.5% | -6.2% | 7.1% | -0.5% | .
O=C(CSc1ccc(-c2ccccn2)nn1)c1ccccc1 | ? | ? | 22.7% | ? | ? | -24.4%
Cc1ccc2nc(Cl)c3cc(C(=O)NC4CCCCC4)sc3c2c1 | . | . | . | . | -4.3% | 5.6%
C[N+](C)(N)Cc1nc(-c2ccc(Cl)cc2)no1 | . | . | . | . | . | 18.9%[9.22 µM]
COc1cccc(-c2nnc(Nc3nc4c(F)cccc4s3)o2)c1 | 11.4% | 3.16µM* | 2.82µM* | ? | 4.78µM* | 11.2µM*
O=C(Nc1cccc(C(=O)O)c1)/C(=C\C=C\c1ccccc1)NC(=O)c1ccccc1 | -1.8% | -3.8% | -0.9% | 1.9% | 13.5µM* | 0.7%
O=C(COC(=O)CCC(=O)c1ccc2c(c1)OCCO2)NCc1ccc2c(c1)OCO2 | 9.7% | 4.8% | -0.9% | 4.6% | 10.7µM* | 8.4%
O=C(NC(=S)Nc1ccccc1Br)c1ccc2c(c1)OCO2 | ? | 11.2% | ? | ? | 9.53µM* | .
CN(C)c1ccc(N=Nc2ccccc2C(=O)OCC(=O)NC2CCCC2)cc1 | 1.5% | 25.1% | 11.0% | ? | 2.69µM* | .
C=CC(C)N1C(=O)S/C(=C\c2ccc(N3CCOCC3)cc2C)C1=O (stereo unspecified) | ? | ? | ? | ? | 10.7µM* | -37.6%
COc1ccc(CNc2nc(-c3ccccc3)nn2S(=O)(=O)c2ccccc2)cc1 | . | . | . | . | -3.1% | 9.8%
COC(=O)c1sc2nc3c(cc2c1N)COC(C)(C)C3 | 8.2µM* | 3.55µM* | 2.82µM* | ? | 10.7µM* | 8.9%
Cc1cc2cc(CN(Cc3ccco3)C(=O)NCc3ccccc3)c(=O)[nH]c2cc1C | -7.1% | -8.6% | 19.5% | ? | 1.0% | -8.5%
O=C(COC(=O)c1ccccc1SCC(=O)NC1CCS(=O)(=O)C1)NC1CCS(=O)(=O)C1 (stereo unspecified) | -5.1% | -8.4% | -2.1% | -17.2% | 7.5% | 4.4%
CN(C)S(=O)(=O)c1cccc(C(=O)OCC(=O)Nc2ccc3c(c2)OCCO3)c1 | 4.1% | -2.7% | -3.5% | 5.8% | ? | .
O=C(Nc1ccccc1OCc1cc(=O)n2ccccc2n1)Nc1ccccc1C(F)(F)F | . | . | . | . | -1.3% | .
O=S(=O)(Nc1cccc(-c2ccc(N3CCCCC3)nn2)c1)c1cccc(F)c1 | . | . | . | . | 2.39µM* | .
C[C@H]1CCCC2(CC[N+](C)(CCC[N+](C)(C)C)CC2)C1 (stereo partly specified) | . | . | . | . | . | -1.3%[9.22 µM]
CCN(CC)S(=O)(=O)c1ccc(C(=O)OCC(=O)Nc2ccc(-c3nc4ccc(C)cc4s3)cc2)cc1 | 1.64µM* | 0.447µM* | 0.398µM* | ? | 2.69µM* | 1µM*
SMILES | ELG1 genotoxic | Rab9 promoter act | NPC1 prom act | ELG1 repair inh | FLuc modulator | SMN2 splice enh
Cc1c(C(C)(C)C)sc(=NC(=O)c2ccccc2O)n1C | ? | 1µM* | 2.82µM* | ? | 0.953µM* | .
Cc1ccccc1C(c1c(C)n(C)n(-c2ccccc2)c1=O)c1c(C)n(C)n(-c2ccccc2)c1=O | . | . | . | . | -3.3% | -0.2%
COc1ccc(C(C#N)=C2C=CC(=NO)C=C2)cc1 | -3.6% | 0.1% | -1.3% | -15.8% | 16.9µM* | .
CC#CCN1c2ccccc2[C@]23C[C@@H](C(=O)OC)N(C(=O)COCc4ccccc4)C2=NC(C(=O)OC)=C(C(=O)OC)[C@H]13 | . | . | . | . | . | 0.5%[9.22 µM]
Cc1ccc(Nc2nc(-c3c(C)nc4ncccn34)cs2)cc1 | 18.4% | -30.2% | -13.7% | 4.5% | -21.3% | -1.8%
CCCNc1nc(N)nc(-c2cc(Cl)ccc2OC)n1 | -0.7% | -3.7% | 2.0% | -0.4% | 11.1% | 6.4%
Cn1c(=O)c2sccc2n2c(CCCC(=O)NCc3ccccc3)nnc12 | . | . | . | . | -4.6% | .
CCN(CC(=O)NC1CCS(=O)(=O)C1)c1nc(-c2ccccc2)nc2ccccc12 (stereo unspecified) | 0.6% | -4.7% | 1.3% | 13µM* | 2.1% | -12.0%
Cc1ccc(C)c(NC(=O)CSc2nnc(-c3ccccc3)n2N)c1 | -6.1% | -8.8% | 1.1% | -1.5% | 1.9% | -13.3%
O=C(NC1CCCC1)c1cc(-c2ccc(Cl)cc2Cl)on1 | 1.3µM* | 3.55µM* | 1µM* | ? | 0.849µM* | .
CC(C)Cn1nc(NC(=O)c2cccs2)c2cc3ccccc3nc21 | -7.7% | -0.9% | -3.8% | 20.6µM* | ? | .
O=C1/C(=C/c2cccc([N+](=O)[O-])c2)CSc2ccc(Cl)cc21 | 6.9% | -2.6% | -1.0% | -1.3% | -13.4% | .
O=C(/C=C/c1ccccc1)Nc1cccc(C(=O)O)c1 | -14.7% | ? | ? | ? | 0.0675µM* | .
COc1ccc(S(=O)(=O)N2CCOCC2)cc1NC(=O)c1cc2c(s1)CCCC2 | 0.1% | 11.1% | -3.7% | 16.4µM* | -22.4% | -5.4%
COc1ccccc1NC(=O)CSc1nnc(-c2nonc2NC(C)=O)n1-c1ccccc1 | . | . | . | . | -0.9% | .
CC(C)c1cc(C(=O)N/N=C/c2c[nH]c3ccccc23)n[nH]1 | 5.2% | 15.5% | 12.6% | 13.6% | 23.9µM* | .
CCOC(=O)c1nnc(-c2ccccc2)o1 | 0.2% | 0.7% | 1.7% | 11.4% | -5.2% | -7.6%
CC(=O)Nc1ccccc1C(=O)C(=O)Nc1ccc(C)c(F)c1 | ? | 1.78µM* | 3.55µM* | ? | ? | 6.31µM*
CCOC(=O)c1cn(Cc2ccc(C)cc2)nn1 | 2.7% | -3.0% | -2.1% | ? | -1.9% | 8.5%
C=C1C=C(C(F)F)n2ncc(C(=O)NCCc3ccc(OC)c(OC)c3)c2N1 | . | . | . | . | 3.7% | .
COc1ccccc1Nc1nc(-c2sc(NC(=O)c3cccc(Cl)c3)nc2C)cs1 | 1.3% | -1.3% | -3.0% | -7.3% | ? | -19.6%

From PubChem BioAssay
